# Laboratory results taken from PubChem BioAssay (NCATS).
# Results filed as inconclusive are left out. A call without a number means that no potency is given here. Calls of active or inactive are those of the source. Unless noted, calls follow the shape of the full dose curve.
# Columns and labels:
# [1] = P-glycoprotein substrates identified in KB-8-5-11 adenocarcinoma cell line, qHTS therapeutic library screen (AID 1346987; active = well fitted curve in the direction sought with a large enough effect; an effect the other way counts as inactive or inconclusive; also: nearly all actives have a fitted effect of over 65% in size; also: potency is read from the fitted curve at half-maximal effect)
# Summary of the method: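 Compounds are pinned in dose-response onto KB-8-5-11 cells (500 cells/well, colchicine-free medium) and left 72 h at 37 degree C. CellTiter-Glo luminescence then yields AC50 values.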
# [2] = qHTS for Inhibitors of the Functional Ribonucleoprotein Complex (vRNP) of Lassa (LASV) Arenavirus: Viability assay - alamar blue signal for LASV Primary Screen (AID 1347083; calls by dose curve; tested in HEK293 reporter line; also: series mostly up to about 57 µM; nearly all actives have a fitted effect of over 80% in size)
# [3] = qHTS for Inhibitors of the Functional Ribonucleoprotein Complex (vRNP) of Lymphocytic Choriomeningitis Arenaviruses (LCMV): Viability assay - alamar blue signal for LCMV Primary Screen (AID 1347085; calls by dose curve; tested in HEK293 reporter line; also: series mostly up to about 57 µM; nearly all actives have a fitted effect of over 80% in size)
# [4] = biological target: Nucleoprotein (Lymphocytic choriomeningitis virus (strain Armstrong)) (UniProt P09992); assay: qHTS for Inhibitors of the Functional Ribonucleoprotein Complex (vRNP) of Lymphocytic Choriomeningitis Arenaviruses (LCMV): LCMV Primary Screen - GLuc reporter signal (AID 1347086); also: series mostly up to about 57 µM; nearly all actives have a fitted effect of over 70% in size
# [5] = NS1 protein of Zika virus - qHTS assay to identify small molecule inhibitors in human HEK 293 cells (AID 1347053; active = well fitted curve in the direction sought with a large enough effect; an effect the other way counts as inactive or inconclusive; also: series mostly up to about 46 µM; nearly all actives have a fitted effect of over 55% in size)
# Summary of the method: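 TR-FRET signal from two anti-ZIKV NS1 antibodies quantified NS1 in HEK 293 cells 24 h after MR766 infection at MOI = 0.5; compounds were added 1 h before virus. Uninfected cells and infected cells defined the NS1 normalization range.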
# [6] = qHTS for Inhibitors of the Functional Ribonucleoprotein Complex (vRNP) of Lassa (LASV) Arenavirus: LASV Primary Screen - GLuc reporter signal (AID 1347082; calls by dose curve; tested in HEK293 reporter line; also: series mostly up to about 57 µM; nearly all actives have a fitted effect of over 60% in size)
# [7] = Natriuretic polypeptide receptor (hNpr1) antagonism - Pilot counterscreen GloSensor control cell line (AID 1347045); also: series mostly up to about 38 µM
# Summary of the method: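 Control counterscreen: luciferase cGMP-biosensor HEK293 cells (no Npr1) received compound for 30 min at room temperature after GloSensor substrate loading. Luminescence was measured before and 20 min after soluble guanylyl cyclase activation by 50 uM nitroprusside.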
# [8] = biological target: Atrial natriuretic peptide receptor 1 (Homo sapiens) (UniProt P16066); assay: Natriuretic polypeptide receptor (hNpr1) antagonism - Pilot screen (AID 1347049);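 also: agonist-evoked cGMP luminescence read 20 min after hNppA addition; series mostly up to about 58 µM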
# Summary of the method: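 cGMP-sensor HEK293/hNpr1 cells, 1500/well, plated overnight at 37C. 2% GloSensor reagent, 2 h RT. Compound (23 nL pin transfer) 30 min RT, baseline luminescence pre-read. 0.1 nM hNppA, 20 min RT, post-read.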
# [9] = biological target: Atrial natriuretic peptide receptor 2 (Homo sapiens) (UniProt P20594); assay: Natriuretic polypeptide receptor (hNpr2) antagonism - Pilot subtype selectivity assay (AID 1347050)
# Summary of the method: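 Luminescence from a genetically encoded cGMP luciferase biosensor in hNpr2-expressing HEK293 cells is read before and 20 min after adding 1 nM hNppC. Test compounds, in interplate 1:5 titrations, are added 30-50 min ahead of the agonist.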
# [10] = biological target: T1, Tyrosine-protein phosphatase non-receptor type substrate 1 (Homo sapiens) + Leukocyte surface antigen CD47 (Homo sapiens) (UniProt P78324+Q08722); assay: CD47-SIRPalpha protein protein interaction - LANCE assay qHTS validation (AID 1347057; active = well fitted curve in the direction sought with a large enough effect in the signal ratio, with a control signal flat, not every such curve was filed as active; the % refers to the signal ratio; also: series mostly up to about 38 µM)
# Summary of the method: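 Inhibition of soluble CD47/SIRPalpha ectodomain association by titrated compounds, measured as 665/615 nm time-resolved FRET ratio after sequential 30 min room-temperature incubations.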
# [11] = biological target: T1, Tyrosine-protein phosphatase non-receptor type substrate 1 (Homo sapiens) + Leukocyte surface antigen CD47 (Homo sapiens); assay: CD47-SIRPalpha protein protein interaction - HTRF assay qHTS validation (AID 1347058; active = well fitted curve in the direction sought with a large enough effect in the signal ratio, not every such curve was filed as active; the % refers to the signal ratio; also: series mostly up to about 38 µM)
# Summary of the method: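 Soluble extracellular domains (6His-CD47, Avi-tag-biotinylated SIRPalpha) in PBS pH 7.4 with 0.05% IGEPAL CA-630. Compounds were preincubated 30 min at RT with CD47 and anti-His-Eu, then SIRPalpha and SAV-XL665 were added. TR-FRET 665/615 ratio.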
# [12] = biological target: T1, Tyrosine-protein phosphatase non-receptor type substrate 1 (Homo sapiens) + Leukocyte surface antigen CD47 (Homo sapiens); assay: CD47-SIRPalpha protein protein interaction - Alpha assay qHTS validation (AID 1347059; active = well fitted curve in the direction sought with a large enough effect; an effect the other way counts as inactive or inconclusive;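 also: bead proximity luminescence from CD47 binding SIRPalpha after compound preincubation with SIRPalpha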)
# Summary of the method: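 SIRPalpha-biotin 25 nM + cpd, 30 min RT, dark; add CD47-His 12.5 nM, 30 min; add Ni-NTA/SAV beads 10 ug/mL, 30 min; AlphaScreen. Buffer PBS pH 7.4 + 0.05% IGEPAL CA-630. Non-biotinylated SIRPalpha as control inhibitor.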
# [13] = biological target: Parathyroid hormone/parathyroid hormone-related peptide receptor (Homo sapiens) (UniProt Q03431); assay: qHTS for PTHR1 Agonists: Optimization Screen against the NCGC LOPAC library (AID 1347079; active = well fitted curve in the direction sought with a large enough effect; an effect the other way counts as inactive or inconclusive;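 also: GloSensor cAMP luminescence in HEK-293 GP2 cells expressing human PTHR1 with IBMX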)
# Summary of the method: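 HEK-293 GP2 cells, PTHR1 + GloSensor cAMP; 3000 cells/well, o/n. Luciferin + IBMX 0.5mM each (stock), 1 hr 37C. Cpd titration, 1 hr 37C. Lum after 15 min RT. Ctrl M-PTH(1-15) top 10uM.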
# [14] = qHTS of pediatric cancer cell lines to identify multiple opportunities for drug repurposing: Primary screen for DAOY cells (AID 1347090; active = well fitted curve in the direction sought with a large enough effect; an effect the other way counts as inactive or inconclusive; also: potency is read from the fitted curve at half-maximal effect; nearly all actives have a fitted effect of over 55% in size)
# Summary of the method: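 Viability measured as metabolically active cells via CellTiter-Glo luminescence following 48 hours of compound exposure, 11-point dilutions in confirmatory testing. 500-1,000 cells/well plated 5 hours before dosing; controls were DMSO and 2.3 µM bortezomib.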
# [15] = qHTS of pediatric cancer cell lines to identify multiple opportunities for drug repurposing: Primary screen for A673 cells (AID 1347092; active = well fitted curve in the direction sought with a large enough effect; an effect the other way counts as inactive or inconclusive; also: potency is read from the fitted curve at half-maximal effect; nearly all actives have a fitted effect of over 45% in size)
# Summary of the method: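 A673 cells (500-1,000 cells/well in growth media) were pre-incubated 5 h at 37 degrees C, then exposed to compounds for 48 h. Viability was read as CellTiter-Glo luminescence; concentration-response curves came directly from the primary screen.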
# [16] = qHTS of pediatric cancer cell lines to identify multiple opportunities for drug repurposing: Primary screen for SK-N-MC cells (AID 1347093; active = well fitted curve in the direction sought with a large enough effect; an effect the other way counts as inactive or inconclusive; also: potency is read from the fitted curve at half-maximal effect)
# Summary of the method: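 Metabolically active cells were quantified by ATP-dependent luminescence (CellTiter-Glo, 15 min at room temperature) following 48 h treatment. Cells had been plated at 500-1,000 per well and settled for 5 h beforehand.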
# [17] = qHTS of pediatric cancer cell lines to identify multiple opportunities for drug repurposing: Primary screen for BT-37 cells (AID 1347094; active = well fitted curve in the direction sought with a large enough effect; an effect the other way counts as inactive or inconclusive; also: potency is read from the fitted curve at half-maximal effect)
# Summary of the method: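 Phenotypic viability qHTS, 48 h compound exposure, CellTiter-Glo luminescence read-out; multi-concentration dosing so that potency and efficacy derive directly from the primary screen's curves.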
# Parathyroid hormone/parathyroid hormone-related peptide receptor (Homo sapiens), sequence (Q03431 whole entry, looked up): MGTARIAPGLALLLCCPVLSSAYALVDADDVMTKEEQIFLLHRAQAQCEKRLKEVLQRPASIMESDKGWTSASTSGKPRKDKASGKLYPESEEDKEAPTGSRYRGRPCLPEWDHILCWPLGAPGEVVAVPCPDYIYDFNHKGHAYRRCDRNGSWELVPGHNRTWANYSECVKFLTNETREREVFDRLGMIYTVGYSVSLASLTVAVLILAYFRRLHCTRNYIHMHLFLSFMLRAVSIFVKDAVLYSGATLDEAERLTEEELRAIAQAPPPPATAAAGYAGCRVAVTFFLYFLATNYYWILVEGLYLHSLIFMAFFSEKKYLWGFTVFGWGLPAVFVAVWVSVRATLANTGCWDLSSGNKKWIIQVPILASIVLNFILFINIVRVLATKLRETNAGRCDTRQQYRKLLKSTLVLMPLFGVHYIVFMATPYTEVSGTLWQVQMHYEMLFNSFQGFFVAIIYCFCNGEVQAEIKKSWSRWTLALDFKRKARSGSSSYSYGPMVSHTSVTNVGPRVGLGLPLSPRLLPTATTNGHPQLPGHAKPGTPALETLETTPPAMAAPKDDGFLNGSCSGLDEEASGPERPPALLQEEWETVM
# Atrial natriuretic peptide receptor 2 (Homo sapiens), sequence (P20594 whole entry, looked up): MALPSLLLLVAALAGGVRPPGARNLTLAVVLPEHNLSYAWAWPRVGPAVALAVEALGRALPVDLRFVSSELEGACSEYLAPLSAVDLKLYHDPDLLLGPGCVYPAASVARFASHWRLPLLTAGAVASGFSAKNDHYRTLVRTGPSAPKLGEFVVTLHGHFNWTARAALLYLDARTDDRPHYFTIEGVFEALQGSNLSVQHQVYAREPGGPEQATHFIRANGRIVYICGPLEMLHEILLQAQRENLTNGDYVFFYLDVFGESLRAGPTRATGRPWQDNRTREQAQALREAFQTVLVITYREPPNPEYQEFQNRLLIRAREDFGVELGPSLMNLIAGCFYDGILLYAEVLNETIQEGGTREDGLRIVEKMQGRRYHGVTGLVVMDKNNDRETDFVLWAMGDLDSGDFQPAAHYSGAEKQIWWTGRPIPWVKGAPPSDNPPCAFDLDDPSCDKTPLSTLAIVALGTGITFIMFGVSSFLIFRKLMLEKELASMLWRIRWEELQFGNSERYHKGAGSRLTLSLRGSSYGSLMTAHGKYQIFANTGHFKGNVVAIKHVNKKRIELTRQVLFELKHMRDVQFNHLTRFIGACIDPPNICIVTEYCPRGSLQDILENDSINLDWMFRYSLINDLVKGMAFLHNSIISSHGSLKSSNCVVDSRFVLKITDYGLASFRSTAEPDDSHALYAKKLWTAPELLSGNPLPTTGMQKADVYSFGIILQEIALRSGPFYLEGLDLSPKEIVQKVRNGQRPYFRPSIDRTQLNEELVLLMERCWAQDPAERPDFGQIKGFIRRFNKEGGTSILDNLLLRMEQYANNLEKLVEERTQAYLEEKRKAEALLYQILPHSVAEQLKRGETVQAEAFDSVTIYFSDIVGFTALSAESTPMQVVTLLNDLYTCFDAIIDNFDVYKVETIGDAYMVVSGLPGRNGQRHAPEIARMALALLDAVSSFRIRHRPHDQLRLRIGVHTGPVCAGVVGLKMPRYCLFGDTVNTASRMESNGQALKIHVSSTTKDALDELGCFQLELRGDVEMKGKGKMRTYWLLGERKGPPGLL
# Atrial natriuretic peptide receptor 1 (Homo sapiens), sequence (P16066 whole entry, looked up): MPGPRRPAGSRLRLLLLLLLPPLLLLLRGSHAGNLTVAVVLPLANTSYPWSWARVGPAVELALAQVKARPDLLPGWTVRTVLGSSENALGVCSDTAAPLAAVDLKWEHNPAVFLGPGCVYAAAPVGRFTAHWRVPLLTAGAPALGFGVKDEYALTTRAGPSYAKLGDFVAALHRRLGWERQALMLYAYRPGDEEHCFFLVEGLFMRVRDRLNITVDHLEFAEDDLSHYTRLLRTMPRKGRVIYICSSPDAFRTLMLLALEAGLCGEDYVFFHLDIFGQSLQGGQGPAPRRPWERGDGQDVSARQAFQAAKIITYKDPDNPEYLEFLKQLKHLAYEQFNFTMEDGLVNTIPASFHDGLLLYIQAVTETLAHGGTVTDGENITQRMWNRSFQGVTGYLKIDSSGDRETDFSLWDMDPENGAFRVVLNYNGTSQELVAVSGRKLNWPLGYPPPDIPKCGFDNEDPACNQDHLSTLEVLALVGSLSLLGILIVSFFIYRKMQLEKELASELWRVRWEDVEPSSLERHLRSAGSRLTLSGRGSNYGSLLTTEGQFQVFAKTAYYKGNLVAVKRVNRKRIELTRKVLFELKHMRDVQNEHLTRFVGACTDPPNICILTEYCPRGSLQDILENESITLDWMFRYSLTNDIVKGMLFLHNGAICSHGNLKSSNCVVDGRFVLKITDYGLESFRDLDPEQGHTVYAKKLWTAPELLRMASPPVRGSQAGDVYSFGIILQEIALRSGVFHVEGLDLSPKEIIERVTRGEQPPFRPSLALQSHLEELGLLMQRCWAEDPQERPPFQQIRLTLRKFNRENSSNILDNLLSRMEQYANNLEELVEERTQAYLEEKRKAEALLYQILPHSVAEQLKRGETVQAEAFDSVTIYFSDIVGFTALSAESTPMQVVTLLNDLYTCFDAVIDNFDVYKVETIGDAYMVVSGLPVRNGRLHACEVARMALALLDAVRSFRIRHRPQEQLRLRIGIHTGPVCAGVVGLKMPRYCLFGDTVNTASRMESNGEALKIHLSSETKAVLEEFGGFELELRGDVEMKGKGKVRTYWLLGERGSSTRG
# Nucleoprotein (Lymphocytic choriomeningitis virus (strain Armstrong)), sequence (P09992 whole entry, looked up): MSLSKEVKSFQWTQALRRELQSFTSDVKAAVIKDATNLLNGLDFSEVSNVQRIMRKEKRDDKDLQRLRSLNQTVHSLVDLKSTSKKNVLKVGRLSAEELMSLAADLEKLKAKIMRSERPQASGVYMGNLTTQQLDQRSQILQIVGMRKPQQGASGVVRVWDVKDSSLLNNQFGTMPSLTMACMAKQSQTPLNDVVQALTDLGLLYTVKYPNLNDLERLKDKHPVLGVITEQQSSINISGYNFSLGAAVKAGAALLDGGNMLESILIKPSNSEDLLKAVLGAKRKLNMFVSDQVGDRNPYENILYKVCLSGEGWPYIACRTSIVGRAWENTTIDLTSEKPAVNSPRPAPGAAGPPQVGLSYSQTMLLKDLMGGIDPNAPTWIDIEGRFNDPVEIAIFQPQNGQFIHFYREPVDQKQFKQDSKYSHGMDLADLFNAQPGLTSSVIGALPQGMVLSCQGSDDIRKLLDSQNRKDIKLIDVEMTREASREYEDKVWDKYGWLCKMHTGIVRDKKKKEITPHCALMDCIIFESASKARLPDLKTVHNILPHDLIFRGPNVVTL
# T1 sequence (P78324 whole entry, looked up, the tested form may be a part): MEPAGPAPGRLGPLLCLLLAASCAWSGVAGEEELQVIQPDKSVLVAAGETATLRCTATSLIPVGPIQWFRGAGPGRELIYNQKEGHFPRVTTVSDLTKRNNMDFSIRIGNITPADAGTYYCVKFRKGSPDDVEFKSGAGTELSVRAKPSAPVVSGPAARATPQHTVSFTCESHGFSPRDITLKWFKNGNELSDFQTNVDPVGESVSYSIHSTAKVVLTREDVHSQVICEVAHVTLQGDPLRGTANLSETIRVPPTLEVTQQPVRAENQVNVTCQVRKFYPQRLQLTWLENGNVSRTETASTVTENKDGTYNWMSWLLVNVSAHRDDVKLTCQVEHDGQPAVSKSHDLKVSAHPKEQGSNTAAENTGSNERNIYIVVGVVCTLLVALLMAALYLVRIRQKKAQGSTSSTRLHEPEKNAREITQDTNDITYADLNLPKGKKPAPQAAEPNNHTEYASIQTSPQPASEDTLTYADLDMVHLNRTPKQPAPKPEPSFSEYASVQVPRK
# T1 sequence (Q08722 whole entry, looked up, the tested form may be a part): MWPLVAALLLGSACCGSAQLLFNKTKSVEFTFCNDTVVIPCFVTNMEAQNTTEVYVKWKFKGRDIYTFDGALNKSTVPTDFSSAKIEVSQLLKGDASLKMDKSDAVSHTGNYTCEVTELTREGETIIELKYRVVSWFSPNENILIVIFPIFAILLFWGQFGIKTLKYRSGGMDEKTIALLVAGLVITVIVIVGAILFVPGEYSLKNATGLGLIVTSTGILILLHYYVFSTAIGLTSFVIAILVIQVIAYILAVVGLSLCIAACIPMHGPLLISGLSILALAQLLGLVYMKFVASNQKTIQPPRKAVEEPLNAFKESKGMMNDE
SMILES,Potency [1],Potency [2],Potency [3],Potency [4],outcome [5],Potency [6],Potency [7],Potency [8],Potency [9],Potency [10],outcome [11],Potency [12],Potency [13],Potency [14],Potency [15],Potency [16],Potency [17]
COC1=CC=C2[C@H]3Cc4ccc(OC)c5c4[C@@]2(CCN3C)[C@H]1O5,inactive,inactive,inactive,inactive,–,–,–,–,–,–,–,–,–,–,–,–,–
CN1CCC[C@@H]1Cc1c[nH]c2ccc(Nc3ncccc3[N+](=O)[O-])cc12,inactive,–,–,–,inactive,–,–,–,–,–,–,–,–,–,–,–,–
C[C@]12C=CC(=O)C=C1CC[C@@H]1[C@@H]2CC[C@]2(C)OC(=O)CC[C@@H]12,inactive,inactive,inactive,inactive,–,inactive,–,–,–,–,–,–,–,–,–,–,–
OC1CCCCC1N1CCC(c2ccccc2)CC1 (centres undefined),–,inactive,inactive,inactive,inactive,inactive,inactive,inactive,inactive,inactive,inactive,inactive,inactive,–,–,–,–
CN[C@H]1C[C@@H](N)[C@H](O)[C@@H](O[C@@H]2O[C@H](CO)[C@H](O)[C@@H]3OC4(O[C@H]23)O[C@H](C(N)CO)[C@H](O)[C@H](O)[C@H]4O)[C@@H]1O (some centres undefined),inactive,inactive,inactive,inactive,–,inactive,–,–,–,–,–,–,–,–,–,–,–
CC(N)Cc1c[nH]c2ccc(OCc3cccs3)cc12 (centres undefined),–,inactive,inactive,inactive,inactive,inactive,inactive,inactive,inactive,inactive,inactive,inactive,inactive,–,–,–,–
O=P(O)(O)C(Cl)(Cl)P(=O)(O)O,inactive,inactive,inactive,inactive,–,inactive,–,–,–,–,–,–,–,–,–,–,–
CCCCCl,inactive,–,–,–,–,–,–,–,–,–,–,–,–,–,–,–,–
NCCc1ccc(S(=O)(=O)F)cc1,–,inactive,inactive,inactive,inactive,inactive,inactive,inactive,inactive,inactive,inactive,inactive,inactive,–,–,–,–
Clc1cc(I)cc(Cl)c1NC1=NCCN1,–,inactive,inactive,inactive,inactive,inactive,inactive,inactive,inactive,inactive,inactive,inactive,inactive,–,–,–,–
N#CCCN,–,inactive,inactive,inactive,inactive,inactive,inactive,inactive,inactive,inactive,inactive,inactive,inactive,–,–,–,–
NNC(N)=O,–,inactive,inactive,inactive,inactive,inactive,inactive,inactive,inactive,inactive,inactive,inactive,inactive,–,–,–,–
CP(=O)(O)C1=CCNCC1,–,inactive,inactive,inactive,inactive,inactive,inactive,inactive,inactive,inactive,inactive,inactive,inactive,–,–,–,–
CCCN(CCC)[C@H]1CCc2c(F)ccc(O)c2C1,–,inactive,inactive,inactive,inactive,inactive,inactive,inactive,inactive,inactive,inactive,inactive,inactive,–,–,–,–
COc1ccc(OC)c(C(O)C(C)N)c1 (centres undefined),–,inactive,inactive,inactive,inactive,inactive,inactive,inactive,inactive,inactive,inactive,inactive,inactive,–,–,–,–
COc1ccc2c(c1)/C(=C/c1cnc[nH]1)C(=O)N2,5170 nM (active),–,–,–,–,–,inactive,inactive,inactive,–,–,–,inactive,–,–,–,–
NC(=O)c1ccc(OCC(O)CN2CC=C(c3ccc(F)cc3)CC2)cc1 (centres undefined),–,inactive,inactive,inactive,inactive,inactive,inactive,inactive,inactive,inactive,inactive,inactive,inactive,–,–,–,–
COc1ccc2[nH]cc(CCN)c2c1,–,inactive,inactive,inactive,inactive,inactive,inactive,inactive,inactive,inactive,inactive,inactive,inactive,–,–,–,–
CC(C)(C)c1o[nH]c(=O)c1CC(N)C(=O)O (centres undefined),–,inactive,–,–,inactive,inactive,inactive,inactive,inactive,inactive,inactive,inactive,inactive,–,–,–,–
C[CH2][Hg][S]c1ccccc1C(=O)O,2310 nM (active),inactive,inactive,inactive,–,inactive,–,–,–,–,–,–,–,2660 nM (active),841 nM (active),668 nM (active),12300 nM (active)
Cc1[nH]c2ccc(O)cc2c1CCN,–,inactive,inactive,inactive,inactive,inactive,inactive,inactive,inactive,inactive,inactive,inactive,inactive,–,–,–,–
NCCc1c[nH]c2ccc(C(N)=O)cc12,–,inactive,inactive,inactive,inactive,inactive,inactive,inactive,inactive,inactive,inactive,inactive,inactive,–,–,–,–
O=C/C=C/c1ccccc1,inactive,inactive,inactive,inactive,–,inactive,–,–,–,–,–,–,–,–,–,–,–
CCN1C[C@@]2(COC)C3[C@@H](OC)C4[C@@H]1C3([C@@H]1C[C@]3(O)[C@H](OC(=O)c5ccccc5)[C@@H]1[C@]4(OC(C)=O)[C@@H](O)[C@@H]3OC)[C@H](OC)C[C@H]2O,–,inactive,inactive,inactive,inactive,inactive,inactive,inactive,inactive,inactive,inactive,inactive,inactive,–,–,–,–
